Rows were chosen to be rich in hits. Some 1.7% of all compounds tested hit in one or more screens of this group.
RecA splice inh – Mtb RecA intein splicing inhibitors, primary screen, biochemical, fluorescence, HTS; AID 2221, 2009; cell-free RecA intein splicing; 290,000 tested, 0.75% active; inhibition, % (no concentration beside the values); in the data active = inhibition above about 30%;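 note: 0% = vehicle wells and 100% = reference inhibitor control wells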
PriA SSB inh – inhibitors of Klebsiella pneumoniae PriA binding to SSB C-terminal tail, primary screen, biochemical, AlphaScreen | PriA–SSB C-terminal tail interaction (Klebsiella pneumoniae) | AlphaScreen SSBct-PriA binding, biotinylated peptide | inhibition, % at 33 µM | 430,000 tested, 0.6% active; in the data active = inhibition mostly above about 37%, no sharp cut-off; inactive = mostly below about 20%;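 note: plate controls were negative control peptide for no effect and reference peptide for full effect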
DUSP3 inh – VHR1 phosphatase inhibitors, primary screen, biochemical, absorbance, uHTS | recombinant VHR phosphatase, pNPP absorbance | inhibition, % at 13.3 µM | 290,000 tested, 0.52% active; in the data active = inhibition above about 50%
Target sequence (P51452 whole entry, looked up): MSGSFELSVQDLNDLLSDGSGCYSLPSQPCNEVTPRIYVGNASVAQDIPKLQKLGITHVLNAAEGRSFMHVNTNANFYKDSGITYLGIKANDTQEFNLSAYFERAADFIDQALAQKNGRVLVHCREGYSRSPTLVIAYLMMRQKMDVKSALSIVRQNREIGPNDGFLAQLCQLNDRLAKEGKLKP
3CLpro inhibitor – SARS-CoV 3CLpro protease inhibitors, primary screen, biochemical, quenched FRET; 290,000 tested, 0.14% active; recombinant SARS-CoV 3CLpro, quenched FRET peptide cleavage; inhibition, % at 6 µM; Replicase polyprotein 1ab (Severe acute respiratory syndrome coronavirus), P0C6X7; AID 1706, 2009; in the data active = inhibition above about 12%
CCHF vOTU inh – CCHFV vOTU protease inhibitors, primary screen, biochemical, Pep-AMC substrate, fluorescence | Crimean-Congo hemorrhagic fever virus L polyprotein viral ovarian tumor (vOTU) protease … | inhibition, % at 11.5 µM | 370,000 tested, 0.55% active; in the data active = inhibition above about 30%; note: 0% = vehicle wells with enzyme and 100% = no enzyme wells
Numbers without * were called inactive; . = not tested or not shown; ! = not active in a repeat.

SMILES | RecA splice inh | PriA SSB inh | DUSP3 inh | 3CLpro inhibitor | CCHF vOTU inh
CCC(CC)NC(=O)CCc1nc2ccccc2c(=O)[nH]1 | -0.2 | -0.1 | 51.4* | -2.9 | -9.4
Oc1cccc2c(NC(=S)Nc3ccc(SC(F)F)cc3)cccc12 | 13.8 | 47.8* | 1.5 | 2.7 | 11.0
CCCC[n+]1ccn(C2=C([O-])c3ccccc3C(=O)C2=NS(=O)(=O)c2ccccc2)c1 | . | 4.8 | . | . | .
COc1ccc(/C=C2\SC(=S)N(CCC(=O)Nc3ccc(C(=O)O)cc3)C2=O)cc1 | 19.0 | -4.5 | 51.7* | 1.3 | 2.6
Cn1nc(C2CCN(C(=O)NC(c3ccccc3)c3ccccc3)CC2)n(C2CC2)c1=O | . | -7.0 | . | . | .
Cc1nnc(NC(=O)CSc2ncc(-c3ccccc3)[nH]2)s1 | -0.1 | 2.8 | -3.9 | -5.0 | -5.8
C=CCn1c(SCCN2CCOCC2)nc2c1c(=O)[nH]c(=O)n2C | 1.2 | -2.9 | 18.0 | -0.3 | 1.0
O=C(NCc1cncc(-c2ccsc2)c1)C1CC=CCC1 (centres undefined) | . | -4.0 | . | . | .
Cc1ccc2c(c1)CC1(CN2C)C(=O)NC(=O)N(c2ccc(C)c(C)c2)C1=O (centres undefined) | -3.3 | 2.7 | 50.5* | 0.4 | 7.4
Cc1ccc(C(=O)NCCCNC(=O)c2ccco2)cn1 | -2.3 | -5.2 | 56.5* | 1.2 | 2.7
COc1cccc(C(=O)Cn2c(=O)n(CCC(=O)NCC3CCCO3)c(=O)c3cc(OC)c(OC)cc32)c1 (centres undefined) | -10.4 | -21.2 | 15.4 | -6.5 | -0.1
Cc1cc2cc(CNS(=O)(=O)N(C)C)ccc2[nH]1 | 0.5 | 46.0*! | 7.6 | -4.9 | 2.0
Cc1ccc(NC(=O)C(C)Oc2cccc(Br)c2)c([N+](=O)[O-])c1 (centres undefined) | . | 49.0* | . | . | .
COc1ccc(Nc2ccc([N+](=O)[O-])cc2[N+](=O)[O-])cc1 | 4.0 | 42.7* | 7.5 | 5.8 | -4.9
CC1(C)CC2(C)OC(=N)C1(C#N)C2(C#N)C#N (centres undefined) | 44.9* | -6.1 | -18.2 | -1.8 | 1.7
CC12CC(c3ccccc3O1)C(/C(N)=N/NC(=O)c1ccc(F)cc1)C(=O)N2 (centres undefined) | -1.7 | . | -8.2 | -1.7 | 9.0
COc1cc2[nH]c(C(=O)Nc3ccc(F)cc3)cc2c(OC)c1OC | 1.0 | . | 52.6* | -1.1 | 3.1
CCCCOn1c(C)c(C(=O)OCC)c2c3nonc3ccc21 | -1.2 | -19.9 | . | -1.2 | 8.6
CC(=O)Nc1ccc(-c2csc(Nc3ccccn3)n2)cc1 | -2.2 | 14.2 | 28.8 | 1.1 | 0.2
COc1ccc(N/C=C2/Sc3ccccc3NC2=O)cc1 | -2.7 | -1.7 | 0.6 | -1.3 | -6.3
O=C(NCCn1ccnc1-c1ncccn1)c1ccc2c(c1)OCO2 | . | 93.0* | . | . | .
O=C(CCCN1C(=O)/C(=C\c2ccccc2)SC1=S)Nc1ccc(O)cc1C(=O)O | 41.1* | 9.4 | -6.0 | 7.1 | 27.5
CCOc1ccc(S(=O)(=O)N2CCN(c3cc(C(F)(F)F)nc(C)n3)CC2)cc1F | . | 1.0 | . | . | .
Cc1ccc(O)c(C(=O)c2cnc3c(c2)COc2ccc(C)cc2-3)c1 | 1.5 | 39.4* | -0.1 | 4.3 | 2.5
COc1cc(/C=C(\C#N)c2nc(-c3ccco3)cs2)cc(OC)c1OC | . | -11.0 | . | . | .
SMILES | RecA splice inh | PriA SSB inh | DUSP3 inh | 3CLpro inhibitor | CCHF vOTU inh
CCOC(=O)c1[nH]c2ccccc2c1NC(=O)c1ccc2c(c1)OCO2 | -1.2 | 97.1* | -7.8 | -2.9 | -1.4
Cc1ccc(C(=O)n2c(-c3ccccc3)cnc2SCC(=O)Nc2ccccc2)cc1 | 6.6 | 2.4 | 17.7 | 2.3 | -15.4
O=C(c1cccc(F)c1)N(CCCn1ccnc1)c1nc2ccc(Cl)cc2s1 | . | 52.0* | . | . | .
O=C(Nc1ccc(-c2ccc3nnc(-c4ccccn4)n3n2)cc1)c1cccc2ccccc12 | . | -19.0 | . | . | .
Cc1noc(C)c1CCC(=O)NCC(C)(O)C1CC1 (centres undefined) | . | -9.0 | . | . | .
CCCCOc1ccc(C(=O)Nc2nc(-c3ccccc3)c(C(C)=O)s2)cc1 | . | -3.0 | . | . | .
CNc1oc(Cc2cccc3ccccc23)nc1C#N | 2.2 | -0.9 | 15.3 | 0.1 | -0.9
Cc1cccc2sc(N(CCCN(C)C)C(=O)c3sc4ccccc4c3Cl)nc12 | . | 40.4*! | 7.6 | 3.5 | -4.9
COc1cc(C(=O)Nc2c(-c3ccccc3)nc3ccccn23)ncn1 | . | 5.0 | . | . | .
O=C(/C=C/c1ccc(-c2ccc(SC(F)F)cc2)o1)c1ccco1 | . | 1.0 | . | . | .
CCOC(=O)C1CCN(S(=O)(=O)c2c(Cl)ccc3nonc23)CC1 | 41.1* | . | 16.3 | 2.5 | 5.5
CCCC(=O)Nc1c(-c2ccc(OC)c(OC)c2)c(=O)c2ccccc2n1C | . | -4.0 | . | . | .
CC(C)c1cc(C(C)C)c(C(C)C)c([N+](=O)[O-])c1N | . | 35.0* | . | . | .
CCOc1cc(/C=C(/C#N)C(=O)Nc2ccc(O)cc2)cc(Br)c1O | 60.5* | 0.8 | -23.9 | 3.4 | 5.8
Cn1cc(NC(=O)Nc2ccc(OC(F)(F)F)cc2)c2ccccc21 | . | -1.0 | . | . | .
CCOc1cc(NC(=S)NCC(C)C)c(OCC)cc1NC(=O)c1ccco1 | -1.4 | -2.2 | 51.3* | 2.1 | 8.9
C[n+]1cn(Cc2ccc(C#N)cc2)c2ccccc21 | 0.1 | 8.5 | 52.6* | -3.4 | -0.2
Cc1cccc(NC2=C(Cl)C(=O)OC2OC(=O)c2ccco2)c1 (centres undefined) | 41.7* | -13.8 | 6.2 | -1.1 | -8.2
COC(=O)c1cc2c(-c3ccccc3)c(C)c3ccccn3c-2c1C(=O)OC | -4.4 | 66.2* | 6.3 | 0.8 | 2.4
CC(=O)Nc1ccc(Nc2nc(-c3ccccn3)cs2)cc1 | . | 89.9* | . | . | .
CCCCNc1c(-c2cccc(-c3ccc(OC)cc3)c2)nc2cc(C)ccn12 | . | 52.6* | . | . | 15.7
N#C/C(=C/c1ccc(Cl)cc1)C(=O)Nc1ccc([N+](=O)[O-])cc1Cl | . | -4.0 | . | . | .
COc1ccc(-c2cc3c(SCC(=O)NC4CCCC4)nccn3n2)cc1 | . | -4.0 | . | . | .
O=C(CCSc1ccccc1)NCCn1nc(-c2ccco2)n(C2CC2)c1=O | . | -6.0 | . | . | .
COc1cc(NC(=O)Nc2cccc(Cl)c2)c(OC)cc1NC(=O)CN1CCCCC1 | 4.0 | 49.5* | 8.3 | -7.5 | 4.9
